The values below come from PubChem BioAssay.

Assay [1] is described as follows: antimalarial activity against Dd2 strain (AID 2302;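 active = growth inhibition above 50% at the single 2 µM test dose, taken to imply half-maximal potency below 2 µM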;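 note: 0% = DMSO untreated growth and 100% = chloroquine plus artemisinin killed control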). The settings on record: P. falciparum Dd2 in RBCs, LDH growth readout, 72 h; at 2 µM; stronger effect = higher value.
The nature of assay [2]: HepG2 cytotoxicity, primary screen, cytotoxicity control for P. falciparum antimalarial project, cell-based, ATP luminescence (AID 2303;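 active = inhibition above 50%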;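 note: 0% = DMSO wells and 100% = digitonin-killed cells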). The settings on record: HepG2 viability, 24-48 h, at 10 µM, stronger effect = higher value.
In assay [3] the target is L-lactate dehydrogenase (Plasmodium falciparum (isolate CDC / Honduras)) (UniProt Q27743). Kind of assay: PfLDH activity inhibition – cell lysate, 3D7 strain, counter-screen for P. falciparum growth inhibition project (AID 2304).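 Note: 0% = vehicle and 100% = reference inhibitor.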 The settings on record: P. falciparum 3D7 crude extract, LDH APAD/NBT absorbance; at 2 µM; stronger effect = higher value.
Assay [4] is described as follows: inhibition of 3D7 malaria parasite growth – strain 3D7 (AID 2306).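 Note: 0% = DMSO wells and 100% = chloroquine plus artemisinin control wells.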 Conditions: P. falciparum 3D7 erythrocytic growth, LDH absorbance, 72 h; at 2 µM; stronger effect = higher value.
Assay [5] concerns the target Calcium-dependent protein kinase 1 (Plasmodium falciparum (isolate 3D7)) (UniProt P62344). Kind of assay: PfCDPK1 kinase inhibitors, biochemical, TCAMS library (AID 1159585; cut-off not given, nearly all actives have IC50 up to about 0.98 µM;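 note: inhibitors leave more ATP so luminescence rises with inhibition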). The settings on record: recombinant PfCDPK1, Kinase-Glo ATP depletion luminescence.
Assay [6] has as its target Plasmodium falciparum protein kinase 6 (PK6, PF3D7_1337100) (UniProt Q8IDW1). Kind of assay: PfPK6 kinase inhibitors, biochemical, TCAMS library (AID 1159586). The settings on record: recombinant PfPK6, Kinase-Glo ATP depletion luminescence. A general note: Kinase-Glo measures the ATP left after a reaction by luminescence.
Assay [7] addresses Protein kinase 7 (PK7), Plasmodium falciparum 3D7 (PF3D7_0213400) (UniProt Q7YTF7). Kind of assay: inhibition of Plasmodium PK7 catalytic activity – biochemical, TCAMS antimalarial set, Kinase-Glo luminescence (AID 1159587). The settings on record: recombinant PfPK7, Kinase-Glo ATP depletion luminescence.
The target of assay [8] is Calcium-dependent protein kinase 4 (Plasmodium falciparum (isolate 3D7)) (UniProt Q8IBS5). Briefly: PfCDPK4 kinase inhibitors, biochemical, TCAMS library (AID 1159588; cut-off not given, nearly all actives have IC50 up to about 0.91 µM). The settings on record: recombinant PfCDPK4, Kinase-Glo ATP depletion luminescence.

A word on the inhibition: it is the relative decrease from the control value, in per cent.

Molecules are shown by their SMILES. Values without a mark were called inactive. For part of these data: Entries with a potency or affinity are not part of this list. Active and inactive are the calls of the source. Unless noted, the rule behind the calls is not given here.

Sequence of Protein kinase 7 (PK7), Plasmodium falciparum 3D7 (PF3D7_0213400) (Q7YTF7 1-343): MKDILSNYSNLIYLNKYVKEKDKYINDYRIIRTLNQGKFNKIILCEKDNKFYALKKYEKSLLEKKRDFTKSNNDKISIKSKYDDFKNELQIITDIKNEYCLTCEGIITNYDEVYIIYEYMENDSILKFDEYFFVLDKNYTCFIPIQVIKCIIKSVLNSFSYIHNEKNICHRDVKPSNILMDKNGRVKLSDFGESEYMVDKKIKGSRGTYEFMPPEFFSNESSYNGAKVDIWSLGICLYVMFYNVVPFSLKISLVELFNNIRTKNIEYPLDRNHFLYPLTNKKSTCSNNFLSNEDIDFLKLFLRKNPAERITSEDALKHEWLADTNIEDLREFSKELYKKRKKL
Sequence of L-lactate dehydrogenase (Plasmodium falciparum (isolate CDC / Honduras)) (Q27743 whole entry, looked up): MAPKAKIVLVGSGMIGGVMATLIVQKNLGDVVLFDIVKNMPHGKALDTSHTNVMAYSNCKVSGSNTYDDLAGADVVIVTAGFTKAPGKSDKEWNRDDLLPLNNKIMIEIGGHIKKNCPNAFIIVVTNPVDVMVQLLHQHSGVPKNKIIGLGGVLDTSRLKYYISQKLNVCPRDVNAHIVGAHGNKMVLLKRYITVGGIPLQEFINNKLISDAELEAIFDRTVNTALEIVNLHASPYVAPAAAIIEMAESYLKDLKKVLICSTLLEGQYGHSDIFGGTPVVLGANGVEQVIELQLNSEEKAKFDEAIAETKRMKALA
Sequence of Plasmodium falciparum protein kinase 6 (PK6, PF3D7_1337100) (Q8IDW1 1-305): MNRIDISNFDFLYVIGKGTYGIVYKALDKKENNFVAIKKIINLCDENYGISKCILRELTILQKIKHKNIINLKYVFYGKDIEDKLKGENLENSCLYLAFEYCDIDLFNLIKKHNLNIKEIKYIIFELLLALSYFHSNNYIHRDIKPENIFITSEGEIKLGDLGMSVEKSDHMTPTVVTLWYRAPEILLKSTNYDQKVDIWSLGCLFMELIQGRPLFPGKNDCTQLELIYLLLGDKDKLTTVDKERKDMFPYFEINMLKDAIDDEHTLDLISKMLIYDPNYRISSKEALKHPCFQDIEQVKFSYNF
Sequence of Calcium-dependent protein kinase 1 (Plasmodium falciparum (isolate 3D7)) (P62344 whole entry, looked up): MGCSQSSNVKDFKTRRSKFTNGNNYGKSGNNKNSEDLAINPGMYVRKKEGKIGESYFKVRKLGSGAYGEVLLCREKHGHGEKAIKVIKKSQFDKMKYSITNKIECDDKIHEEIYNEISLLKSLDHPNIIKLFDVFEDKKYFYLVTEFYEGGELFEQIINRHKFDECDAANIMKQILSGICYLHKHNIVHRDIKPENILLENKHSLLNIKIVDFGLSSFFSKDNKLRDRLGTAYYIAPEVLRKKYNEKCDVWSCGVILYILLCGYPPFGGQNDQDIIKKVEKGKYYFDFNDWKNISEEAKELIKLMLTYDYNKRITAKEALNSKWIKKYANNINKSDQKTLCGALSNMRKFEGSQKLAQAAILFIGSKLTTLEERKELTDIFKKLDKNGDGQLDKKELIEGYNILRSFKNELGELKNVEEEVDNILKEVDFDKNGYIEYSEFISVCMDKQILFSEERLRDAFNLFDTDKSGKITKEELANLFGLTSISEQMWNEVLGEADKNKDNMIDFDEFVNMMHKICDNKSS
Sequence of Calcium-dependent protein kinase 4 (Plasmodium falciparum (isolate 3D7)) (Q8IBS5 whole entry, looked up): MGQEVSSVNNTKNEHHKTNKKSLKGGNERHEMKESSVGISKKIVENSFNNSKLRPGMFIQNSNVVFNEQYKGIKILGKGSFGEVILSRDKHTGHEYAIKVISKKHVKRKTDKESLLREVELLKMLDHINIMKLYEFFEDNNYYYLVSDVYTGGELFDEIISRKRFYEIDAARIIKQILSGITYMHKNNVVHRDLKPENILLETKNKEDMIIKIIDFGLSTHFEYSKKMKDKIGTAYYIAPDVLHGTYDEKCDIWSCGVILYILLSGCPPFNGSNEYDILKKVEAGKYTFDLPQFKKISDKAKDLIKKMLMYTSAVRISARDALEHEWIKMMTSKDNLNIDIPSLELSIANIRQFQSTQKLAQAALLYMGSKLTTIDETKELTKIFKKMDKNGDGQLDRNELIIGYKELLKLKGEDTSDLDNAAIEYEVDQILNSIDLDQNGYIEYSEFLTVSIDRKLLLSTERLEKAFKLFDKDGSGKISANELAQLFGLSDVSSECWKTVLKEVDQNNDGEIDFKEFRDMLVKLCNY

For `CCn1c(-c2nonc2N)nc2c(Cl)ncc(O[C@H](CCN)c3ccccc3F)c21`, the growth inhibition in assay [1] is 88% (active); in assay [4] it was 96% (active). The inhibition is 15% in assay [2] and -2% in assay [3]. The result in assay [5], in assay [6], in assay [7] and in assay [8] was inactive.

For the compound `CCOC(=O)c1cncc(/C=C/c2cc(C)cnc2N)c1`, the results for the growth inhibition in assay [1] and in assay [4] were 3% and 86% (active), respectively. For the same compound, the values for the inhibition in assay [2] and in assay [3] were 4% and -4%, respectively. Further, the outcome in assay [5], in assay [6], in assay [7] and in assay [8] was inactive.

In the case of `O=S(=O)(NCCN1CCCC1)c1cccc(-c2ccc(CNC3Cc4ccccc4C3)cc2)c1`, the growth inhibition in assay [1] was 74% (active); in assay [4], 99% (active). Also, the inhibition was 79% (active) in assay [2] and -4% in assay [3]. Besides, the result in assay [5], in assay [6], in assay [7] and in assay [8] was inactive.

For the compound `CCc1cn(C)c2c(N3CCCC3=O)cc(C(=O)N[C@@H](Cc3ccccc3)[C@H](O)CNC(C)(C)CCCC(C)C)cc12`, the figures for the growth inhibition in assay [1] and in assay [4] were 98% (active) and 97% (active), respectively. In addition, the inhibition in assay [2] was 15%; in assay [3] it was -4%. The outcome in assay [5], in assay [6], in assay [7] and in assay [8] was inactive.

Turning to `Cc1cc(Nc2ccnc(-c3ccc(Cl)cc3)n2)ccn1`, the growth inhibition in assay [1] was 23%; in assay [4], 94% (active). The inhibition in assay [2] was 6%; in assay [3], -4%. Besides, the outcome in assay [5], in assay [6], in assay [7] and in assay [8] was inactive.

For `CC[C@H](C)CNC(=O)c1ccc(-c2cccc(CN3CCC(N4CCCC4)CC3)c2)nc1`, the growth inhibition in assay [1] was 7%; in assay [4], 91% (active). The inhibition is -1% in assay [2] and -7% in assay [3]. In addition, the result in assay [5], in assay [6], in assay [7] and in assay [8] was inactive.

Consider `COc1ccc(C(=O)Nc2nonc2-c2ccc(OC)c(OC)c2)cc1Cl`, for which the growth inhibition in assay [1] and in assay [4] was 97% (active) each time. Also, the inhibition in assay [2] was 6%; in assay [3], 0%. Further, the outcome in assay [5], in assay [6], in assay [7] and in assay [8] was inactive.

Regarding `CC(=O)c1ccccc1C(=O)N1CCOc2ccc(C(O)C(c3ccccc3)c3ccccc3)cc2C1` (stereo not drawn), the results for the growth inhibition in assay [1] and in assay [4] were 98% (active) and 96% (active), respectively. In addition, the inhibition in assay [2] is 10%; in assay [3], 3%. In addition, the outcome in assay [5], in assay [6], in assay [7] and in assay [8] was inactive.

Regarding `CN1CCN(c2ccc(Nc3ncc([N+](=O)[O-])c(Nc4ccccc4O)n3)cc2)CC1`, the growth inhibition in assay [1] is 97% (active); in assay [4] it was 100% (active). Besides, the inhibition is 98% (active) in assay [2] and -3% in assay [3]. The outcome in assay [5], in assay [6], in assay [7] and in assay [8] was inactive.

On to `O=c1cc(NCCCNCc2cc3c(Cl)cccc3s2)[nH]c2ccccc12`, for which the growth inhibition was 57% (active) in assay [1] and 102% (active) in assay [4]. The inhibition in assay [2] was 6%; in assay [3] it was -7%. Further, the result in assay [5], in assay [6], in assay [7] and in assay [8] was inactive.

Take `FC(F)(F)c1ccc2nc(-c3cccc(-c4ccc(CNCCN5CCNCC5)cc4)c3)[nH]c2c1`: the growth inhibition is 0% in assay [1] and 96% (active) in assay [4]. For the same compound, the inhibition in assay [2] was 17%; in assay [3], 4%. Besides, the result in assay [5], in assay [6], in assay [7] and in assay [8] was inactive.

In the case of `CCN(CC)C(=NCCCCCCN=C(/N=C(\N)c1ccc(Cl)cc1)N(CC)CC)/N=C(\N)c1ccc(Cl)cc1`, the results for the growth inhibition in assay [1] and in assay [4] were 99% (active) and 97% (active), respectively. Moreover, the inhibition in assay [2] and in assay [3] was 1% each time. The result in assay [5], in assay [6], in assay [7] and in assay [8] was inactive.

`Cc1cc2c(cc1C(F)(F)F)N(C(=O)Nc1ccc(OCCN(C)C)c(C(F)(F)F)c1)CC2`: the growth inhibition in assay [1] is 23%; in assay [4] it was 93% (active). Moreover, the inhibition in assay [2] was 38%; in assay [3], -2%. Moreover, the outcome in assay [5], in assay [6], in assay [7] and in assay [8] was inactive.

On to `c1cncc(CCNCc2ccc(-c3ccc(-c4nc5ccccc5[nH]4)s3)cc2)c1`, for which the growth inhibition was 99% (active) in assay [1] and 101% (active) in assay [4]. Also, the inhibition in assay [2] was 35%; in assay [3], -3%. The result in assay [5], in assay [6], in assay [7] and in assay [8] was inactive.

Take `COc1cc(C=CC(=O)N2CCN(Cc3cccc(C)c3)CC2)ccc1OCc1c(C)noc1C`: the values for the growth inhibition in assay [1] and in assay [4] were 95% (active) and 86% (active), respectively. The results for the inhibition in assay [2] and in assay [3] were 8% and -4%, respectively. Also, the result in assay [5], in assay [6], in assay [7] and in assay [8] was inactive.

Turning to `Nc1nc(N)c2c(ccc3c2ccn3Cc2ccc(-c3ccccc3)cc2)n1`, the growth inhibition in assay [1] is 93% (active); in assay [4], 98% (active). Also, the results for the inhibition in assay [2] and in assay [3] were 100% (active) and 4%, respectively. Moreover, the outcome in assay [5], in assay [6], in assay [7] and in assay [8] was inactive.

`CN(CC1CCC(NC(=O)/C=C/c2ccc(Cl)c(Cl)c2)CC1)C1CCC(c2c[nH]c3ccccc23)CC1` (stereo not drawn): the figures for the growth inhibition in assay [1] and in assay [4] were 53% (active) and 99% (active), respectively. Moreover, the inhibition was 53% (active) in assay [2] and -3% in assay [3]. In addition, the result in assay [5], in assay [6], in assay [7] and in assay [8] was inactive.

Regarding `CC(C)(C)c1cc([N+](=O)[O-])cc(C(=O)Nc2ccccc2C(F)(F)F)c1O`, the growth inhibition in assay [1] was 99% (active); in assay [4] it was 96% (active). Further, the results for the inhibition in assay [2] and in assay [3] were 74% (active) and 5%, respectively. Further, the outcome in assay [5], in assay [6], in assay [7] and in assay [8] was inactive.

Turning to `O=C(CSc1n[nH]c(-c2ccccc2Br)n1)c1c[nH]c2ccccc12`, the growth inhibition in assay [1] was 95% (active); in assay [4], 100% (active). For the same compound, the inhibition in assay [2] was 7%; in assay [3], -6%. For the same compound, the result in assay [5], in assay [6], in assay [7] and in assay [8] was inactive.

Take `CC(C)CCN=C(N)c1ccc(OCCCCCOc2ccc(C(N)=NCCC(C)C)cc2)cc1`: the values for the growth inhibition in assay [1] and in assay [4] were 94% (active) and 98% (active), respectively. Moreover, the inhibition in assay [2] and in assay [3] was 5% each time. In addition, the result in assay [5], in assay [6], in assay [7] and in assay [8] was inactive.

In the case of `CN(C)C(=O)c1ccc(CN(Cc2cccc(OC(C)(C)C)c2)Cc2ccc3c(c2)OCCO3)cc1`, the growth inhibition in assay [1] and in assay [4] was 96% (active) in each case. The inhibition in assay [2] was 0%; in assay [3] it was -2%. Further, the outcome in assay [5], in assay [6], in assay [7] and in assay [8] was inactive.
